This note sets out measurements from publication PMC11006913.

Holding throughout (experiment): PBM; 200 nM protein, PBS
What all share (settings): dsDNA, one strand shown

The target in assay [1] is HOXB9 (Homo sapiens, UniProt P17482 171-250, T197M).
Assay [2] deals with HOXC9 (Homo sapiens, UniProt P31274 178-260, K195R).
Assay [3] concerns the target HOXC10 (Homo sapiens, UniProt Q9NYD6 254-340).
Assay [4] has as its target HOXB9 (Homo sapiens, UniProt P17482 171-250).
The target in assay [5] is HOXC9 (Homo sapiens, UniProt P31274 178-260).
In assay [6] the target is HOXD13 (Homo sapiens, UniProt P35453 263-343, T313R).
Assay [7] addresses HOXC9 (Homo sapiens, UniProt P31274 178-260, R193K).
Assay [8] addresses HOXD13 (Homo sapiens, UniProt P35453 263-343).
Assay [9] addresses HOXC10 (Homo sapiens, UniProt Q9NYD6 254-340, K271E).
The target in assay [10] is HOXD13 (Homo sapiens, UniProt P35453 263-343, T313A).
The target of assay [11] is HOXB9 (Homo sapiens, UniProt P17482 171-250, R186Q).
Assay [12] addresses HOXC9 (Homo sapiens, UniProt P31274 178-260, R222W).
For another assay, the target named is ALX4 (Homo sapiens, UniProt Q9H161 200-286, Q225E).
Assay [13] has as its target MSX2 (Homo sapiens, UniProt P35548 130-214).
Assay [14] has as its target MSX2 (Homo sapiens, UniProt P35548 130-214, F161Y).

HOXC10 (Homo sapiens, UniProt Q9NYD6 254-340), sequence (Q9NYD6 254-340): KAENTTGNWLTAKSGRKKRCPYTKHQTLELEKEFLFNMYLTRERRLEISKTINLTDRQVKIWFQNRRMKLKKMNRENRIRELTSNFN
HOXC9 (Homo sapiens, UniProt P31274 178-260, R222W), sequence (P31274 178-260 R222W): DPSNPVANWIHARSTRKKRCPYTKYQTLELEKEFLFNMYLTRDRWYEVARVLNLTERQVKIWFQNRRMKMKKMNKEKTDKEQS
HOXC9 (Homo sapiens, UniProt P31274 178-260), sequence (P31274 178-260): as the sequence (P31274 178-260 R222W) above, with W45R counted along it
HOXD13 (Homo sapiens, UniProt P35453 263-343, T313A), sequence (P35453 263-343 T313A): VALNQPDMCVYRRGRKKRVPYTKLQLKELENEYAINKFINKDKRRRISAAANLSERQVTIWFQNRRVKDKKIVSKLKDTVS
HOXD13 (Homo sapiens, UniProt P35453 263-343, T313R), sequence (P35453 263-343 T313R): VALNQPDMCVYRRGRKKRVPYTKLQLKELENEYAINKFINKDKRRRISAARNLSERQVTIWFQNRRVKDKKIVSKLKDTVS
HOXB9 (Homo sapiens, UniProt P17482 171-250, T197M), sequence (P17482 171-250 T197M): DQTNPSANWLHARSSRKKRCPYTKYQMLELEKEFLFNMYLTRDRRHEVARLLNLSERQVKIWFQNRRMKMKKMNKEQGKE
HOXB9 (Homo sapiens, UniProt P17482 171-250), sequence (P17482 171-250): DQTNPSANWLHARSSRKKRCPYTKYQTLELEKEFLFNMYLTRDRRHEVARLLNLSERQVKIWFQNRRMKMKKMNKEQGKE
HOXC10 (Homo sapiens, UniProt Q9NYD6 254-340, K271E), sequence (Q9NYD6 254-340 K271E): as the sequence (Q9NYD6 254-340) above, with K18E counted along it
HOXB9 (Homo sapiens, UniProt P17482 171-250, R186Q), sequence (P17482 171-250 R186Q): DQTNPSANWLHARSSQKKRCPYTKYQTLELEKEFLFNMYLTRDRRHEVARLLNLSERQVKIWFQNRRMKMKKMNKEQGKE
HOXC9 (Homo sapiens, UniProt P31274 178-260, K195R), sequence (P31274 178-260 K195R): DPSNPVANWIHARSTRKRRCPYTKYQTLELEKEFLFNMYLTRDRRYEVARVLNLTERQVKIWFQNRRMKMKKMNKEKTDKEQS
HOXD13 (Homo sapiens, UniProt P35453 263-343), sequence (P35453 263-343): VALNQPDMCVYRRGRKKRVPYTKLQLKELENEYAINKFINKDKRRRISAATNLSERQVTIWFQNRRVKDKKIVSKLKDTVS
HOXC9 (Homo sapiens, UniProt P31274 178-260, R193K), sequence (P31274 178-260 R193K): as the sequence (P31274 178-260 R222W) above, with R16K, W45R counted along it
ALX4, sequence (Q9H161 200-286 Q225E): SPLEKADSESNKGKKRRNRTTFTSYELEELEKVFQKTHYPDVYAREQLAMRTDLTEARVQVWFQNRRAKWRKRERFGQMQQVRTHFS
MSX2 (Homo sapiens, UniProt P35548 130-214), sequence (P35548 130-214): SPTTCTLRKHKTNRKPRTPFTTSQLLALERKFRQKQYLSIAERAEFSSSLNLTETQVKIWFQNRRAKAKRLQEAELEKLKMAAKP
MSX2 (Homo sapiens, UniProt P35548 130-214, F161Y), sequence (P35548 130-214 F161Y): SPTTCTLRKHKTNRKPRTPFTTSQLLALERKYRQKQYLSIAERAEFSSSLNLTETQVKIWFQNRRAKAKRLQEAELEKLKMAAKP

With TCATAAAA, the binding signal with HOXB9 [1] was 9.93 upbm affinity estimate (log intensity, higher = more binding, comparable within an allelic series); in the assay with HOXC9 [2] it was 13 upbm affinity estimate (log intensity, higher = more binding, comparable within an allelic series); with HOXC10 [3], 12.8 upbm affinity estimate (log intensity, higher = more binding, comparable within an allelic series); in the assay with HOXB9 [4], 12.4 upbm affinity estimate (log intensity, higher = more binding, comparable within an allelic series); with HOXC9 [5], 13.1 upbm affinity estimate (log intensity, higher = more binding, comparable within an allelic series); in the assay with HOXD13 [6] it was 11 upbm affinity estimate (log intensity, higher = more binding, comparable within an allelic series). Moreover, the binding signal was 12.9 upbm affinity estimate (log intensity, higher = more binding, comparable within an allelic series) in the assay with HOXC9 [7]; 12.2 upbm affinity estimate (log intensity, higher = more binding, comparable within an allelic series) with HOXD13 [8]; 12.3 upbm affinity estimate (log intensity, higher = more binding, comparable within an allelic series) in the assay with HOXC10 [9]; 11.9 upbm affinity estimate (log intensity, higher = more binding, comparable within an allelic series) with HOXD13 [10]; 12.1 upbm affinity estimate (log intensity, higher = more binding, comparable within an allelic series) with HOXB9 [11]; 11.3 upbm affinity estimate (log intensity, higher = more binding, comparable within an allelic series) in the assay with HOXC9 [12].

In the case of ATTTTATG, the binding signal in the assay with HOXB9 [1] was 9.94 upbm affinity estimate (log intensity, higher = more binding, comparable within an allelic series); with HOXC9 [2] it was 13 upbm affinity estimate (log intensity, higher = more binding, comparable within an allelic series); in the assay with HOXC10 [3], 12.7 upbm affinity estimate (log intensity, higher = more binding, comparable within an allelic series); in the assay with HOXB9 [4], 12.5 upbm affinity estimate (log intensity, higher = more binding, comparable within an allelic series); with HOXC9 [5] it was 13.1 upbm affinity estimate (log intensity, higher = more binding, comparable within an allelic series); in the assay with HOXD13 [6], 10.8 upbm affinity estimate (log intensity, higher = more binding, comparable within an allelic series). The binding signal is 13 upbm affinity estimate (log intensity, higher = more binding, comparable within an allelic series) with HOXC9 [7]; 11.8 upbm affinity estimate (log intensity, higher = more binding, comparable within an allelic series) with HOXD13 [8]; 12.1 upbm affinity estimate (log intensity, higher = more binding, comparable within an allelic series) in the assay with HOXC10 [9]; 11.5 upbm affinity estimate (log intensity, higher = more binding, comparable within an allelic series) with HOXD13 [10]; 12.1 upbm affinity estimate (log intensity, higher = more binding, comparable within an allelic series) with HOXB9 [11]; 11.4 upbm affinity estimate (log intensity, higher = more binding, comparable within an allelic series) with HOXC9 [12].

With ATCATAAA, the binding signal with HOXB9 [1] was 9.69 upbm affinity estimate (log intensity, higher = more binding, comparable within an allelic series); with HOXC9 [2] it was 12.7 upbm affinity estimate (log intensity, higher = more binding, comparable within an allelic series); with HOXC10 [3] it was 12.5 upbm affinity estimate (log intensity, higher = more binding, comparable within an allelic series); with HOXB9 [4] it was 11.9 upbm affinity estimate (log intensity, higher = more binding, comparable within an allelic series); in the assay with HOXC9 [5] it was 12.8 upbm affinity estimate (log intensity, higher = more binding, comparable within an allelic series); with HOXD13 [6], 10.8 upbm affinity estimate (log intensity, higher = more binding, comparable within an allelic series). Besides, the binding signal in the assay with HOXC9 [7] is 12.7 upbm affinity estimate (log intensity, higher = more binding, comparable within an allelic series); in the assay with HOXD13 [8], 11.8 upbm affinity estimate (log intensity, higher = more binding, comparable within an allelic series); with HOXC10 [9], 11.8 upbm affinity estimate (log intensity, higher = more binding, comparable within an allelic series); in the assay with HOXD13 [10] it was 11.8 upbm affinity estimate (log intensity, higher = more binding, comparable within an allelic series); in the assay with HOXB9 [11] it was 11.7 upbm affinity estimate (log intensity, higher = more binding, comparable within an allelic series); with HOXC9 [12] it was 10.9 upbm affinity estimate (log intensity, higher = more binding, comparable within an allelic series).

With CTAATAAA, the binding signal in the assay with HOXB9 [1] is 9.76 upbm affinity estimate (log intensity, higher = more binding, comparable within an allelic series); with HOXC9 [2] it was 12.5 upbm affinity estimate (log intensity, higher = more binding, comparable within an allelic series); with HOXC10 [3], 12.5 upbm affinity estimate (log intensity, higher = more binding, comparable within an allelic series); with HOXB9 [4], 11.9 upbm affinity estimate (log intensity, higher = more binding, comparable within an allelic series); in the assay with HOXC9 [5], 12.7 upbm affinity estimate (log intensity, higher = more binding, comparable within an allelic series); with HOXD13 [6], 11.2 upbm affinity estimate (log intensity, higher = more binding, comparable within an allelic series). Further, the binding signal with HOXC9 [7] is 12.6 upbm affinity estimate (log intensity, higher = more binding, comparable within an allelic series); with HOXD13 [8], 12.3 upbm affinity estimate (log intensity, higher = more binding, comparable within an allelic series); in the assay with HOXC10 [9], 11.9 upbm affinity estimate (log intensity, higher = more binding, comparable within an allelic series); in the assay with HOXD13 [10], 12.1 upbm affinity estimate (log intensity, higher = more binding, comparable within an allelic series); with HOXB9 [11], 11.6 upbm affinity estimate (log intensity, higher = more binding, comparable within an allelic series); with HOXC9 [12], 11.1 upbm affinity estimate (log intensity, higher = more binding, comparable within an allelic series).

In the case of AATAAAAA, the binding signal with HOXB9 [1] is 9.88 upbm affinity estimate (log intensity, higher = more binding, comparable within an allelic series); in the assay with HOXC9 [2], 12.5 upbm affinity estimate (log intensity, higher = more binding, comparable within an allelic series); in the assay with HOXC10 [3] it was 12.4 upbm affinity estimate (log intensity, higher = more binding, comparable within an allelic series); with ALX4, 10.9 upbm affinity estimate (log intensity, higher = more binding, comparable within an allelic series); with HOXB9 [4], 11.9 upbm affinity estimate (log intensity, higher = more binding, comparable within an allelic series); with HOXC9 [5], 12.6 upbm affinity estimate (log intensity, higher = more binding, comparable within an allelic series). For the same sequence, the binding signal in the assay with HOXC9 [7] was 12.5 upbm affinity estimate (log intensity, higher = more binding, comparable within an allelic series); in the assay with HOXC10 [9], 11.9 upbm affinity estimate (log intensity, higher = more binding, comparable within an allelic series); with HOXB9 [11], 11.6 upbm affinity estimate (log intensity, higher = more binding, comparable within an allelic series); with HOXC9 [12], 11.2 upbm affinity estimate (log intensity, higher = more binding, comparable within an allelic series).

For the sequence ATTTATTG, the binding signal was 9.87 upbm affinity estimate (log intensity, higher = more binding, comparable within an allelic series) with HOXB9 [1]; 12.5 upbm affinity estimate (log intensity, higher = more binding, comparable within an allelic series) with HOXC9 [2]; 12.4 upbm affinity estimate (log intensity, higher = more binding, comparable within an allelic series) with HOXC10 [3]; 11.2 upbm affinity estimate (log intensity, higher = more binding, comparable within an allelic series) with ALX4; 11.9 upbm affinity estimate (log intensity, higher = more binding, comparable within an allelic series) in the assay with HOXB9 [4]; 12.7 upbm affinity estimate (log intensity, higher = more binding, comparable within an allelic series) in the assay with HOXC9 [5]. Besides, the binding signal in the assay with HOXD13 [6] was 10.9 upbm affinity estimate (log intensity, higher = more binding, comparable within an allelic series); with HOXC9 [7], 12.6 upbm affinity estimate (log intensity, higher = more binding, comparable within an allelic series); in the assay with HOXD13 [8], 12.2 upbm affinity estimate (log intensity, higher = more binding, comparable within an allelic series); with HOXC10 [9], 11.7 upbm affinity estimate (log intensity, higher = more binding, comparable within an allelic series); with HOXD13 [10], 12 upbm affinity estimate (log intensity, higher = more binding, comparable within an allelic series); in the assay with HOXB9 [11], 11.6 upbm affinity estimate (log intensity, higher = more binding, comparable within an allelic series). Also, in the assay with HOXC9 [12], the binding signal is 11.2 upbm affinity estimate (log intensity, higher = more binding, comparable within an allelic series).

Regarding ACATAAAA, the binding signal in the assay with HOXB9 [1] is 9.85 upbm affinity estimate (log intensity, higher = more binding, comparable within an allelic series); in the assay with HOXC9 [2], 12.8 upbm affinity estimate (log intensity, higher = more binding, comparable within an allelic series); with HOXC10 [3], 12.5 upbm affinity estimate (log intensity, higher = more binding, comparable within an allelic series); in the assay with HOXB9 [4], 12.3 upbm affinity estimate (log intensity, higher = more binding, comparable within an allelic series); with HOXC9 [5], 13 upbm affinity estimate (log intensity, higher = more binding, comparable within an allelic series); with HOXC9 [7], 12.9 upbm affinity estimate (log intensity, higher = more binding, comparable within an allelic series). Also, the binding signal is 12 upbm affinity estimate (log intensity, higher = more binding, comparable within an allelic series) in the assay with HOXC10 [9]; 11.3 upbm affinity estimate (log intensity, higher = more binding, comparable within an allelic series) with MSX2 [13]; 12 upbm affinity estimate (log intensity, higher = more binding, comparable within an allelic series) with HOXB9 [11]; 11.3 upbm affinity estimate (log intensity, higher = more binding, comparable within an allelic series) with HOXC9 [12]; 11.1 upbm affinity estimate (log intensity, higher = more binding, comparable within an allelic series) in the assay with MSX2 [14].
